Drawing on PubChem BioAssay (NCATS), this text covers Potency and outcome for ten compounds.

A short description of assay [1]: P-glycoprotein substrates identified in KB-8-5-11 adenocarcinoma cell line, qHTS therapeutic library screen (AID 1346987). Further: nearly all actives have a fitted effect of over 65% in size. Further: potency means the concentration at half of the fitted maximal effect. In a few lines:
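In this qHTS, P-gp-rich KB-8-5-11 cells received library compounds across a concentration range. Viability was quantified by luminescence after 72 h at 37 degree C.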

Assay [2] can be described thus: NS1 protein of Zika virus - qHTS assay to identify small molecule inhibitors in human HEK 293 cells (AID 1347053). Further: series mostly up to about 46 µM; nearly all actives have a fitted effect of over 55% in size. In outline:
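In this cell-based screen, HEK 293 cultures received compound for one hour before Zika MR766 at MOI = 0.5. NS1 was quantified 24 hours later by TR-FRET, normalized to virus-free wells and infected wells.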
Background: In qHTS, concentration-response curves come from the screen itself.

Assay [3] in a line: qHTS of pediatric cancer cell lines to identify multiple opportunities for drug repurposing: Primary screen for TC32 cells (AID 1347089). Further: nearly all actives have a fitted effect of over 60% in size. In outline:
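A viability screen of TC32 cells was run over 48 h, with primary MIPE doses spanning 0.78 nM–46 µM and NPC doses 0.59 nM–46 µM. ATP luminescence (CellTiter-Glo) served as the read-out.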

A short description of assay [4]: qHTS of pediatric cancer cell lines to identify multiple opportunities for drug repurposing: Primary screen for DAOY cells (AID 1347090). Further: series mostly up to about 46 µM; nearly all actives have a fitted effect of over 55% in size. In outline:
(§1)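 Eight- or eleven-point concentration series, 48 h treatment at 37 degrees C in growth media; readout CellTiter-Glo luminescence. Potency and efficacy were taken from the concentration-response curves.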

Assay [5] in a line: qHTS of pediatric cancer cell lines to identify multiple opportunities for drug repurposing: Primary screen for SJ-GBM2 cells (AID 1347091). In a few lines:
as §1

A short description of assay [6]: qHTS of pediatric cancer cell lines to identify multiple opportunities for drug repurposing: Primary screen for A673 cells (AID 1347092). Further: nearly all actives have a fitted effect of over 45% in size. In outline:
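Titration-based qHTS on A673 cells: MIPE compounds spanned 11 points (0.78 nM to 46 µM final), NPC compounds 8 points (0.59 nM to 46 µM final). Viability after 48 h was measured by ATP luminescence.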

The nature of assay [7]: qHTS of pediatric cancer cell lines to identify multiple opportunities for drug repurposing: Primary screen for SK-N-MC cells (AID 1347093). Further: series mostly up to about 46 µM. In a few lines: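 Metabolically active cells were quantified by ATP-dependent luminescence (CellTiter-Glo, 15 min at room temperature) following 48 h treatment. Cells had been plated at 500-1,000 per well and settled for 5 h beforehand.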

The nature of assay [8]: qHTS of pediatric cancer cell lines to identify multiple opportunities for drug repurposing: Primary screen for BT-37 cells (AID 1347094). Further: series mostly up to about 57 µM. In a few lines: (§2)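 Readout: CellTiter-Glo luminescence, 48 h treatment. Controls DMSO (neutral) and bortezomib 2.3 µM final (positive). Potency and efficacy taken from primary-screen concentration-response curves.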
Assay [9] in a line: qHTS of pediatric cancer cell lines to identify multiple opportunities for drug repurposing: Primary screen for NB-EBc1 cells (AID 1347095). In a few lines: as §2
A short description of assay [10]: qHTS of pediatric cancer cell lines to identify multiple opportunities for drug repurposing: Primary screen for U-2 OS cells (AID 1347096). Further: nearly all actives have a fitted effect of over 50% in size. In a few lines: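 Cells (500-1,000/well) in growth media were settled 5 h at 37 degrees C, then given compounds for 48 h. Viability was read as CellTiter-Glo luminescence. Primary runs used MIPE at 11 points (0.78 nM-46 µM) and NPC at 8 points (0.59 nM-46 µM); follow-ups used 11 points.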

Assay [11] can be described thus: Natriuretic polypeptide receptor (hNpr1) antagonism - Pilot counterscreen GloSensor control cell line (AID 1347045; calls by dose curve; further: series mostly up to about 38 µM). In outline:
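HEK293 cGMP-sensor cells; 2% GloSensor reagent 2 h RT; LOPAC compounds in 1:5 titrations 30-50 min; 50 uM SNP 20 min; luminescence pre-read and post-read.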
A general note: Counterscreens check selectivity or assay interference.

For assay [12], the target named is Atrial natriuretic peptide receptor 1 (Homo sapiens) (UniProt P16066). Briefly: Natriuretic polypeptide receptor (hNpr1) antagonism - Pilot screen (AID 1347049; calls by dose curve;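 further: HEK293 cells with hNpr1 and GloSensor cGMP luciferase stimulated by 0.1 nM hNppA; agonist-evoked cGMP luminescence read 20 min after hNppA addition; series mostly up to about 58 µM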). In a few lines: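 Cells expressing receptor plus cGMP biosensor are seeded and incubated overnight at 37C, then loaded with GloSensor reagent (2% final) at room temperature for 2 h. Library compounds go on for 30 min. A pre-read precedes agonist (hNppA, 0.1 nM final) and a 20-min readout.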
Chain of Atrial natriuretic peptide receptor 1 (Homo sapiens) (P16066 whole entry, looked up): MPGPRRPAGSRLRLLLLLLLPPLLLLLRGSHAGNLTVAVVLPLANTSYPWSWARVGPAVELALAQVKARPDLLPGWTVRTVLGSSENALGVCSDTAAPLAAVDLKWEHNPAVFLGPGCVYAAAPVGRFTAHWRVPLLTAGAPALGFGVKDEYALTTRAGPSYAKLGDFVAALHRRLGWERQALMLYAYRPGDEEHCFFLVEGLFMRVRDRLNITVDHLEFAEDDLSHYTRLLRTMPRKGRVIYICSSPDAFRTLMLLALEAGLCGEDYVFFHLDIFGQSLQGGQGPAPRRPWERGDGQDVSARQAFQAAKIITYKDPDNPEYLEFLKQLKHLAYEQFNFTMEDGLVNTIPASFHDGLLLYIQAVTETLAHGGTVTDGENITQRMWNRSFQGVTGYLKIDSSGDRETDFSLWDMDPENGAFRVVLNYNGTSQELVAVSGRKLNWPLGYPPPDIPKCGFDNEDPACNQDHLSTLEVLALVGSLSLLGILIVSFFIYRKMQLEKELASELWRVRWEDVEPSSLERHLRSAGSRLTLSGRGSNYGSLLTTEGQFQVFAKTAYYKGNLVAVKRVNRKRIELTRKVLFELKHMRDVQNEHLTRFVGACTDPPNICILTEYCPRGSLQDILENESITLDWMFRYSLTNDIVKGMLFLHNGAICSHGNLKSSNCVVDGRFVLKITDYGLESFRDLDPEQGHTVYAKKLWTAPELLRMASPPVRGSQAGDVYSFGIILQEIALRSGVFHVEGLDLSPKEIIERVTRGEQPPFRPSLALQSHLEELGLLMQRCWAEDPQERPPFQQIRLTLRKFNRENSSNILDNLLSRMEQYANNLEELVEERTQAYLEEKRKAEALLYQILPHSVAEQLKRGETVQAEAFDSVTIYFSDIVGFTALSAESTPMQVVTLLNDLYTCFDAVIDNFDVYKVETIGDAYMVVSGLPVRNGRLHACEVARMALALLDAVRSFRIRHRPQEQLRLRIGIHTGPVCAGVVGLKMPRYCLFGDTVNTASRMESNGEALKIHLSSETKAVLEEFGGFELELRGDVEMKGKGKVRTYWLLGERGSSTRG

Assay [13] concerns the target Atrial natriuretic peptide receptor 2 (Homo sapiens) (UniProt P20594). Briefly: Natriuretic polypeptide receptor (hNpr2) antagonism - Pilot subtype selectivity assay (AID 1347050; calls by dose curve). In outline:
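Read-out: GloSensor luminescence (CCD imager), baseline vs post-stimulation. HEK293 cells expressing hNpr2; compounds pre-incubated 30-50 min at ambient temperature; hNppC 1 nM final, 20 min.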

Assay [14] deals with T1, Tyrosine-protein phosphatase non-receptor type substrate 1 (Homo sapiens) + Leukocyte surface antigen CD47 (Homo sapiens) (UniProt P78324+Q08722). Nature of the assay: CD47-SIRPalpha protein protein interaction - LANCE assay qHTS validation (AID 1347057; active means well fitted curve in the direction sought with a large enough effect in the signal ratio, with a control signal flat, not every such curve was filed as active; the % refers to the signal ratio; further: series mostly up to about 38 µM). In a few lines: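 Inhibition of soluble CD47/SIRPalpha ectodomain association by titrated compounds, measured as 665/615 nm time-resolved FRET ratio after sequential 30 min room-temperature incubations.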
T1 sequence (P78324 whole entry, looked up, the tested form may be a part): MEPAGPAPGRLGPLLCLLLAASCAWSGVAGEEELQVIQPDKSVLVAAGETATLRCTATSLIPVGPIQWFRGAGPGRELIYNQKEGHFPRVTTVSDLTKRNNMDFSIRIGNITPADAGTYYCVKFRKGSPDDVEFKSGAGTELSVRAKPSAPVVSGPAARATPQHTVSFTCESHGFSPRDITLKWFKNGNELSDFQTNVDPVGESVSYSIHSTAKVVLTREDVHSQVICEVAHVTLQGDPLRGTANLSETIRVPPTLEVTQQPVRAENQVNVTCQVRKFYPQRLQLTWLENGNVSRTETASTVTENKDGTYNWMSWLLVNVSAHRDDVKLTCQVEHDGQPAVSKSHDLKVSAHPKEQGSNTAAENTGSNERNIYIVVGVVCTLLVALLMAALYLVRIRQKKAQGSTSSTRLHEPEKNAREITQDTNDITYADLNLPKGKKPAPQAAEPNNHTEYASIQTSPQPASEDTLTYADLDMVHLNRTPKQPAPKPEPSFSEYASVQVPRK
T1 sequence (Q08722 whole entry, looked up, the tested form may be a part): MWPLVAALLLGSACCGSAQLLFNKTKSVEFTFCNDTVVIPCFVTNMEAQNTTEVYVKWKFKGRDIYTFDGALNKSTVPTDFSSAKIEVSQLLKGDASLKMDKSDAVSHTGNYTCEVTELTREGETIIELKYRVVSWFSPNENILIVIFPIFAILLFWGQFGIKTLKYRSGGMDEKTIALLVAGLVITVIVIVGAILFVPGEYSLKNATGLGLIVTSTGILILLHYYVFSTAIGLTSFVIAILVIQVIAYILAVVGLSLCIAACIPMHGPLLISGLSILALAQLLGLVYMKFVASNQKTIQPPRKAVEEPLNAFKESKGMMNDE
Background: TR-FRET usually uses a lanthanide donor and a delayed reading to cut background.

The target in assay [15] is T1, Tyrosine-protein phosphatase non-receptor type substrate 1 (Homo sapiens) + Leukocyte surface antigen CD47 (Homo sapiens). Briefly: CD47-SIRPalpha protein protein interaction - HTRF assay qHTS validation (AID 1347058; active means well fitted curve in the direction sought with a large enough effect in the signal ratio, not every such curve was filed as active; the % refers to the signal ratio; further: series mostly up to about 38 µM). In a few lines: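 Soluble extracellular domains (6His-CD47, Avi-tag-biotinylated SIRPalpha) in PBS pH 7.4 with 0.05% IGEPAL CA-630. Compounds were preincubated 30 min at RT with CD47 and anti-His-Eu, then SIRPalpha and SAV-XL665 were added. TR-FRET 665/615 ratio.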

For assay [16] the target is unchanged. Briefly: CD47-SIRPalpha protein protein interaction - Alpha assay qHTS validation (AID 1347059).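 Further: bead proximity luminescence from CD47 binding SIRPalpha after compound preincubation with SIRPalpha; potency means the concentration at half of the fitted maximal effect.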 In outline:
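In PBS (pH 7.4) with 0.05% IGEPAL CA-630, compound is preincubated with biotin-Avi-SIRPalpha ectodomain before His-CD47 ectodomain and affinity beads are added. Light-protected room-temperature incubations; AlphaScreen readout.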

The target of assay [17] is Parathyroid hormone/parathyroid hormone-related peptide receptor (Homo sapiens) (UniProt Q03431). Briefly: qHTS for PTHR1 Agonists: Optimization Screen against the NCGC LOPAC library (AID 1347079).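 Further: GloSensor cAMP luminescence in HEK-293 GP2 cells expressing human PTHR1 with IBMX.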 In a few lines:
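Signal increase flags agonism. GP2 cells, derived from HEK-293, express human PTHR1 and a GloSensor cAMP construct.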

Values without a mark were called inactive. Results filed as inconclusive are left out. Activity calls are given as the source filed them. Unless noted, the call rests on the fitted dose curve; in most records, active means well fitted curve in the direction sought with a large enough effect; inconclusive means small, poorly fitted or top-dose-only effect, or another doubt; inactive means no such curve, though single readings can be large; an effect the other way counts as inactive or inconclusive.

Chain of Parathyroid hormone/parathyroid hormone-related peptide receptor (Homo sapiens) (Q03431 whole entry, looked up): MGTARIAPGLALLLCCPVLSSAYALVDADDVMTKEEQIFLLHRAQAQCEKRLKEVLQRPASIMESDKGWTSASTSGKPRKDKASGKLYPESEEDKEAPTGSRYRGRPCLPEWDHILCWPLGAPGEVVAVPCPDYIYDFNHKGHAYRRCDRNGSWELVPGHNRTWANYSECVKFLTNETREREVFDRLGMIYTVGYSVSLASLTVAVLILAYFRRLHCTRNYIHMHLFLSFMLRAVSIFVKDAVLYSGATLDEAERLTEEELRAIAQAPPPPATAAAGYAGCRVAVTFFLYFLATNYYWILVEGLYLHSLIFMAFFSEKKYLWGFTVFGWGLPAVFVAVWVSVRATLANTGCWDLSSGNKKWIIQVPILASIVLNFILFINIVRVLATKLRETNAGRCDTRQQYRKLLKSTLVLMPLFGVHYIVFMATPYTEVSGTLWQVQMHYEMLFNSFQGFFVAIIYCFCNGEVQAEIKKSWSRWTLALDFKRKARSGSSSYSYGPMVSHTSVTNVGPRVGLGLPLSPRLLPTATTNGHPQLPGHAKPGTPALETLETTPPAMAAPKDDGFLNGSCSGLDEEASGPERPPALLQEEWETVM
Chain of Atrial natriuretic peptide receptor 2 (Homo sapiens) (P20594 whole entry, looked up): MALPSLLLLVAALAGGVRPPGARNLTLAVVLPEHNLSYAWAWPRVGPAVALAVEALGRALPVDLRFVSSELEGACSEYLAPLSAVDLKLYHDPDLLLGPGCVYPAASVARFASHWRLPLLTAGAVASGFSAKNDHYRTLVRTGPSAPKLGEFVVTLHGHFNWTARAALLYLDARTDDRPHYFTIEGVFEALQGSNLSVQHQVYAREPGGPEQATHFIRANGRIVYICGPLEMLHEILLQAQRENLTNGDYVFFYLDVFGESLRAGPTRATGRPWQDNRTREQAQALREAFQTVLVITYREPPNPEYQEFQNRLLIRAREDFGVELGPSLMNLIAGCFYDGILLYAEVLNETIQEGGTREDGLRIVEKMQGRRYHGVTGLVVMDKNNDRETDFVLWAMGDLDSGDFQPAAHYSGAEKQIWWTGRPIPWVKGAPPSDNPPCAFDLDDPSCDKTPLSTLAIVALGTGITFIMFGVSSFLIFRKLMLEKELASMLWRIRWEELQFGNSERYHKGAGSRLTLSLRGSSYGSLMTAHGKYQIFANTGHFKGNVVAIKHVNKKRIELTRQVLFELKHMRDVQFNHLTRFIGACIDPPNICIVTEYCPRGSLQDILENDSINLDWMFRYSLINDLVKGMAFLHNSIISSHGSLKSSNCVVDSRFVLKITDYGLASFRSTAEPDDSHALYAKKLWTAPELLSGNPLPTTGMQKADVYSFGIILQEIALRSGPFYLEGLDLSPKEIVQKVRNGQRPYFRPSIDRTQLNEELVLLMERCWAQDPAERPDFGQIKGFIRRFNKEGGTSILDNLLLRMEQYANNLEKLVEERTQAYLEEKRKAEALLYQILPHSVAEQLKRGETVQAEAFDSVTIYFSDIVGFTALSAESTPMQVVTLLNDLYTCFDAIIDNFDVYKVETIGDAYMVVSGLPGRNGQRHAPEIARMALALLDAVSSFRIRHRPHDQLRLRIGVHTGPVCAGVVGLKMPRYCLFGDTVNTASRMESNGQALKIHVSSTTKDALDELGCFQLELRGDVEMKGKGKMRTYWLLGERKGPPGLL

Regarding `COc1cc2c(cc1OC)C(=O)C(CC1CCN(Cc3ccccc3)CC1)C2` (centres undefined), the Potency in assay [1] is 8.2 µM (active). For the same compound, the Potency entry in [2], in [3], in assay [4], in [5], in assay [6] and in [7] was “inactive” each time. Further, the Potency result in [8], in assay [9] and in assay [10] was “inactive” each time.
Turning to `N[C@@H](Cc1cnc[nH]1)C(=O)O`, the Potency result in assay [1] and in [2] was “inactive” each time. Besides, the compound was classed as inactive in [11], in assay [12], in assay [13], in assay [14], in [15] and in assay [17]. The Potency in [16] is 13.1 µM (active).
Regarding `O=c1ccc2ccccc2o1`, the Potency result in [1], in [2], in assay [3], in assay [4], in [5] and in assay [6] was “inactive” throughout. Also, the Potency entry in assay [7], in assay [8], in assay [9] and in assay [10] was “inactive” throughout.
In the case of `O=C1OC2(c3ccc(O)cc3Oc3cc(O)ccc32)c2ccccc21`, the Potency result in [1], in [2], in assay [3], in assay [4], in [5] and in assay [6] was “inactive” in each case. Moreover, the Potency result in [7], in assay [8], in [9] and in assay [10] was “inactive” each time.
With `CCCN1CCCC[C@H]1C(=O)Nc1c(C)cccc1C`, the Potency result in [1], in assay [2], in assay [3], in assay [4], in assay [5] and in assay [6] was “inactive” in each case. Further, the Potency result in [7], in assay [8], in assay [9] and in assay [10] was “inactive” throughout.
`CC(=O)OCC(=O)[C@@]12N=C(C)O[C@@H]1C[C@H]1[C@@H]3CCC4=CC(=O)C=C[C@]4(C)[C@H]3[C@@H](O)C[C@@]12C`: the Potency entry in assay [1], in assay [2], in assay [3], in [4], in assay [5] and in [6] was “inactive” in each case. The Potency result in [7], in [8], in assay [9] and in assay [10] was “inactive” each time.
With `OCc1ccccc1O`, the Potency result in [1], in assay [2], in assay [3], in [4], in assay [5] and in assay [6] was “inactive” in each case. The Potency result in assay [7], in assay [8], in assay [9] and in assay [10] was “inactive” each time.
Turning to `C[C@]12C=CC(=O)C=C1CC[C@@H]1[C@@H]2[C@@H](O)C[C@@]2(C)[C@H]1CC[C@]2(O)C(=O)CO`, the Potency entry in [1], in assay [2], in [3], in assay [4], in assay [5] and in assay [6] was “inactive” each time. For the same compound, the Potency result in assay [7], in [8], in assay [9] and in [10] was “inactive” in each case.
As to `CCN1CCN(c2cc3c(cc2F)c(=O)c(C(=O)O)cn3C2CC2)CC1`, the Potency entry in [1], in assay [2], in [3], in [4], in [5] and in assay [6] was “inactive” throughout. The Potency entry in [7], in assay [8], in assay [9] and in [10] was “inactive” throughout.
In the case of `CC(=O)[C@H]1CC[C@H]2[C@@H]3C[C@H](C)C4=CC(=O)CC[C@]4(C)[C@H]3[C@@H](O)C[C@]12C`, the Potency in assay [1] was 6.99 µM (active). Moreover, the Potency entry in [2], in assay [3], in [4], in assay [5], in [6] and in [7] was “inactive” throughout. Moreover, the Potency result in [8], in assay [9] and in assay [10] was “inactive” in each case.
